Test results reported in PubChem BioAssay (NCATS).
Records with an inconclusive call do not appear. Calls of active or inactive are those of the source. Calls follow the shape of the dose curve; as a rule, active = well fitted curve in the direction sought with a large enough effect in the repeat runs; inconclusive = weak or mixed curves; inactive = no such curve, though single readings can be large; an effect the other way counts as inactive or inconclusive.

experiment: qHTS assay for small molecule agonists of the antioxidant response element (ARE) signaling pathway measured by Nrf2-dependant transcriptional activity (AID 720636); details: ARE-luc HepG2, Nrf2 luciferase reporter, 16 h; series mostly up to 92.4 µM; activation: at the top concentration;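 as to activation: HepG2 cells with an ARE-driven luciferase reporter; % of control where 0% means no effect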
In short: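 First, ARE-luc HepG2 cells attached for 6 hr at 37 C in 1% dialyzed FBS medium. Next, compound or DMSO was added and incubated 16 hr. Finally, ONE-Glo reagent was added and luminescence measured after 30 min.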
Potency is read from the fitted curve at half-maximal effect.

SMILES | activation | Potency
CN(C)c1ccc(C2(c3ccc(N(C)C)cc3)OC(=O)c3cc(N(C)C)ccc32)cc1 | -0.42% (inactive) | –
Cc1cc(Nc2ccc(O)cc2)ccc1N | 0.299% (inactive) | –
CO[C@H]1/C=C/O[C@@]2(C)Oc3c(C)c(O)c4c(O)c(c5c(c4c3C2=O)NC2(CCN(CC(C)C)CC2)N=5)=NC(=O)/C(C)=C\C=C\[C@H](C)[C@H](O)[C@@H](C)[C@@H](O)[C@@H](C)[C@H](OC(C)=O)[C@@H]1C | -1.19% (inactive) | –
Cc1cc(O)c(C(C)(C)C)cc1Sc1cc(C(C)(C)C)c(O)cc1C | – | inactive
C=C(C)c1ccccc1 | -2.39% (inactive) | –
Cc1ccc(S(=O)(=O)Oc2ccc(N=Nc3ccc(-c4ccc(N=Nc5c(O)ccc6cc(S(=O)(=O)O)cc(S(=O)(=O)O)c56)c(C)c4)cc3C)cc2)cc1 | -1.26% (inactive) | –
O=C1OC2(c3cc(Br)c(O)c(Br)c3Oc3c2cc(Br)c(O)c3Br)c2c(Cl)c(Cl)c(Cl)c(Cl)c21 | -0.974% (inactive) | –
ClC1=C(Cl)C(Cl)(Cl)C(Cl)=C1Cl | – | inactive
C=CC(=O)OCCOCCOC(=O)C=C | – | 66.8 µM (active)
CNc1ccc(O)cc1 | – | 37.6 µM (active)
CCC(C)Nc1ccc(NC(C)CC)cc1 (configuration not stated) | -5.62% (inactive) | –
O=C=Nc1ccc(Cc2ccc(N=C=O)cc2)cc1 | – | inactive
O=Cc1ccc(Cl)c(Cl)c1 | -0.682% (inactive) | –

experiment: qHTS assay for small molecule antagonists of the retinoid-related orphan receptor gamma (ROR-gamma) signaling pathway - cell viability counter screen (AID 720652); details: RORgamma reporter cell line viability counter screen; series mostly up to 92.2 µM; activity change, negative = cytotoxicity: at the top concentration;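 also: compound exposure lasted 16 hr before ATP read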; as to activity change, negative = cytotoxicity: % is scaled to controls: 0 for no effect and ±100 for the full control effect
In short: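 Luminescence from CellTiter-Glo after 30 min at room temperature reported cellular ATP as the cytotoxicity measure. Cells were the CHO reporter line with doxycycline-induced ROR-gamma expression, exposed to compound for 16 hr at 37 C.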

SMILES | activity change, negative = cytotoxicity | Potency
Nc1ccc2cc3ccccc3cc2c1 | -10.3% (inactive) | –
CN(C)c1ccc(C2(c3ccc(N(C)C)cc3)OC(=O)c3cc(N(C)C)ccc32)cc1 | 8.57% (inactive) | –
CO[C@H]1/C=C/O[C@@]2(C)Oc3c(C)c(O)c4c(O)c(c5c(c4c3C2=O)NC2(CCN(CC(C)C)CC2)N=5)=NC(=O)/C(C)=C\C=C\[C@H](C)[C@H](O)[C@@H](C)[C@@H](O)[C@@H](C)[C@H](OC(C)=O)[C@@H]1C | -6.03% (inactive) | –
Cc1cc(O)c(C(C)(C)C)cc1Sc1cc(C(C)(C)C)c(O)cc1C | – | 18.8 µM (active)
C=C(C)c1ccccc1 | -9.9% (inactive) | –
Cc1ccc(S(=O)(=O)Oc2ccc(N=Nc3ccc(-c4ccc(N=Nc5c(O)ccc6cc(S(=O)(=O)O)cc(S(=O)(=O)O)c56)c(C)c4)cc3C)cc2)cc1 | 2.52% (inactive) | –
C=CC(=O)OCCOCCOC(=O)C=C | 3.63% (inactive) | –
O=C1OC(O)C(C(Cl)Cl)=C1Cl (configuration not stated) | – | 26.6 µM (active)
CC(=O)Nc1ccc(C(=O)CCl)cc1 | – | 18.8 µM (active)
CCC(C)Nc1ccc(NC(C)CC)cc1 (configuration not stated) | – | 8.41 µM (active)
O=C=Nc1ccc(Cc2ccc(N=C=O)cc2)cc1 | 7.17% (inactive) | –
c1ccc2c(c1)ccc1cc3c(ccc4ccccc43)cc12 | 8.83% (inactive) | –
O=[N+]([O-])c1cc([N+](=O)[O-])c2ccc(S(=O)(=O)O)cc2c1O | -3.46% (inactive) | –
O=Cc1ccc(Cl)c(Cl)c1 | 8.86% (inactive) | –
